# Data reported in PubChem BioAssay.
# Records with an inconclusive call do not appear. Active and inactive are the calls of the source.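 The calls were made as follows, unless noted: active = GFP response, as percent of the DMSO control, above the screen-wide mean plus 3 SD, about 139; inconclusive = no response measured because the compound's own fluorescence interfered; inactive = the rest.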
# Tests used:
# [1] = rapamycin-like changes in RPL19A-GFP expression – cell-based, S. cerevisiae, multiplex flow cytometry, primary screen (AID 1862; in the data active = percent of DMSO control GFP below about 86%;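 also: lower values mimic rapamycin by blocking the RPL19A rise seen in DMSO cells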); conditions: S. cerevisiae RPL19A-GFP strain, flow cytometry fluorescence, 3 h; at 10 µM; stronger effect = lower value
# [2] = TOR pathway GLN3 branch reporter MEP2-GFP changes – S. cerevisiae, multiplex flow cytometry, primary screen (AID 1867);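 also: median GFP channel fluorescence of barcode-gated MEP2-GFP cells measured by flow cytometry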; conditions: S. cerevisiae MEP2-GFP strain, 3 h, at 10 µM, stronger effect = higher value, 100% means same as DMSO wells
# [3] = TOR pathway RTG branch CIT2 reporter changes – S. cerevisiae, GFP fusion, multiplex flow cytometry, primary screen (AID 1870;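 active = percent response above a set limit, the screen-wide mean plus 3 SD, cut at about 130% in these data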;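 also: barcoded CIT2-GFP strain pooled with four other GFP strains with rapamycin as positive control; median GFP fluorescence per well over plate mean of DMSO wells so 100% = DMSO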); conditions: S. cerevisiae CIT2-GFP expression, 3 h, at 10 µM, stronger effect = higher value
# [4] = TOR pathway LAP4-GFP level changes – S. cerevisiae, multiplex flow cytometry, primary screen (AID 1873;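 active = GFP signal, as percent of the solvent control, above the screen mean plus 3 SD, about 149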); conditions: S. cerevisiae LAP4-GFP expression, 3 h, at 10 µM, stronger effect = higher value
# [5] = yeast AGP1-GFP level changes, GLN3 branch – cell-based, multiplex flow cytometry, S. cerevisiae, primary screen (AID 1887;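 active = GFP signal above the screen-wide mean plus 3 SD, that is over about 124.5% of the solvent control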;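 also: AGP1-GFP fusion strain of S. cerevisiae within a five-strain barcoded multiplex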); conditions: 3 h, at 10 µM, stronger effect = higher value
# [6] = hit retest on RPL19A-GFP reporter strain – cell-based, S. cerevisiae, flow cytometry, cherry picks, mother/daughter gates, confirmation (AID 2270;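 active = GFP response below 50% of the DMSO control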); conditions: 3 h, at 10 µM, stronger effect = lower value, 100 = same GFP as DMSO wells
# [7] = yeast TOR pathway reporter LAP4-GFP change – cell-based, cherry picks, flow cytometry, mother/daughter gates, confirmation (AID 2271;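 active = GFP response above 150% of the DMSO control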;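 also: ratio of sample to DMSO plate mean so 100% equals DMSO level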); conditions: S. cerevisiae LAP4-GFP strain, 3 h, at 10 µM, stronger effect = higher value, 100 means same as DMSO control
# [8] = TOR pathway reporter MEP2-GFP, retest of hits – S. cerevisiae, flow cytometry GFP, cherry picks, confirmation (AID 2272;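 active = GFP response above 150% of the DMSO control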;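 also: ratio of well signal to plate DMSO mean so 100% equals DMSO level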); conditions: S. cerevisiae MEP2-GFP strain, 3 h, at 10 µM, stronger effect = higher value
# [9] = TOR pathway CIT2 reporter hit retest – S. cerevisiae, GFP fusion, cherry picks, mother/daughter gates, confirmation (AID 2274;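 active = GFP response above 150% of the DMSO level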); conditions: S. cerevisiae CIT2-GFP strain, flow cytometry, 3 h, at 10 µM, stronger effect = higher value
# [10] = reduced mouse 2C T cell binding to pMHC/ICAM-1 vesicles – MLPCN validation set, flow cytometry, LFA-1/ICAM-1 modulator project, pilot screen (AID 2523;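 active = response below a set limit, under 55% cells CD8-positive and vesicle-bound, and CD8 cells' 90th-percentile brightness under 279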;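 as to vesicle binding response: mean PE anti-B7-1 fluorescence of CD8+ cells relative to row control; 100% = QL9-loaded vesicles with DMSO vehicle in the same plate row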); conditions: 2C mouse CD8+ T cells, at 7 µM, stronger effect = lower value; double positive events: measured here: CD8+/vesicle+ event percentage
# [11] = molecular target: Integrin beta-1 (Homo sapiens) + Integrin alpha-4 (Homo sapiens) (UniProt P13612+P05556); assay: alpha4beta1 integrin LIBS antibody binding reduction – U937 cells, HUTS-21 mAb, flow cytometry, validation set, VLA-4 allosteric modulator project, pilot screen (AID 2674;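 active = inhibition above 50%, about 3 SD of the validation set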;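 also: antibody binding induced by the VLA-4 ligand LDV present at three times its Kd; 0% = LDV ligand with antibody and no compound and 100% = antibody without LDV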); conditions: HUTS-21 LIBS mAb binding, at 6.7 µM, stronger effect = higher value, binding induced by LDV ligand
# Chain of Integrin beta-1 (Homo sapiens) + Integrin alpha-4 (Homo sapiens) (P05556 whole entry, looked up): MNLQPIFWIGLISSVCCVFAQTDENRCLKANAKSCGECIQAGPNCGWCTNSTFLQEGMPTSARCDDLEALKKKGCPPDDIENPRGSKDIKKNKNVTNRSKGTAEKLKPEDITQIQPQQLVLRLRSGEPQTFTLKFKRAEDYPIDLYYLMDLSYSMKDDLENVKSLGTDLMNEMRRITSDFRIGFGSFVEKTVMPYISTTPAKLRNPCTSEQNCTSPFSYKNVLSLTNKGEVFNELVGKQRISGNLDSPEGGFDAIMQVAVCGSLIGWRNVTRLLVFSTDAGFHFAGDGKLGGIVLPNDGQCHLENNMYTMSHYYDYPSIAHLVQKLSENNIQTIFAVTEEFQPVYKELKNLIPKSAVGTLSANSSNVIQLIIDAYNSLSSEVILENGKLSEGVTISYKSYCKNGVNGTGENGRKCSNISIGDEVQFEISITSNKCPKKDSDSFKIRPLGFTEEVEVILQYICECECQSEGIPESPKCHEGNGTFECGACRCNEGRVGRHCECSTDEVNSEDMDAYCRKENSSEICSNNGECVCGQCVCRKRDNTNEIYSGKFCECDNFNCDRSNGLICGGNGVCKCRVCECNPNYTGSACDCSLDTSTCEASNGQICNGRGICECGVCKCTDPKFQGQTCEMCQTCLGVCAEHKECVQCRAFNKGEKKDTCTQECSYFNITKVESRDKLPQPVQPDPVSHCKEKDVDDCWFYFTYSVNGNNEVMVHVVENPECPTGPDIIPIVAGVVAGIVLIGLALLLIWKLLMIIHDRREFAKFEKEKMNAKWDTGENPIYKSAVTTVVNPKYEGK
# Chain of Integrin beta-1 (Homo sapiens) + Integrin alpha-4 (Homo sapiens) (P13612 whole entry, looked up): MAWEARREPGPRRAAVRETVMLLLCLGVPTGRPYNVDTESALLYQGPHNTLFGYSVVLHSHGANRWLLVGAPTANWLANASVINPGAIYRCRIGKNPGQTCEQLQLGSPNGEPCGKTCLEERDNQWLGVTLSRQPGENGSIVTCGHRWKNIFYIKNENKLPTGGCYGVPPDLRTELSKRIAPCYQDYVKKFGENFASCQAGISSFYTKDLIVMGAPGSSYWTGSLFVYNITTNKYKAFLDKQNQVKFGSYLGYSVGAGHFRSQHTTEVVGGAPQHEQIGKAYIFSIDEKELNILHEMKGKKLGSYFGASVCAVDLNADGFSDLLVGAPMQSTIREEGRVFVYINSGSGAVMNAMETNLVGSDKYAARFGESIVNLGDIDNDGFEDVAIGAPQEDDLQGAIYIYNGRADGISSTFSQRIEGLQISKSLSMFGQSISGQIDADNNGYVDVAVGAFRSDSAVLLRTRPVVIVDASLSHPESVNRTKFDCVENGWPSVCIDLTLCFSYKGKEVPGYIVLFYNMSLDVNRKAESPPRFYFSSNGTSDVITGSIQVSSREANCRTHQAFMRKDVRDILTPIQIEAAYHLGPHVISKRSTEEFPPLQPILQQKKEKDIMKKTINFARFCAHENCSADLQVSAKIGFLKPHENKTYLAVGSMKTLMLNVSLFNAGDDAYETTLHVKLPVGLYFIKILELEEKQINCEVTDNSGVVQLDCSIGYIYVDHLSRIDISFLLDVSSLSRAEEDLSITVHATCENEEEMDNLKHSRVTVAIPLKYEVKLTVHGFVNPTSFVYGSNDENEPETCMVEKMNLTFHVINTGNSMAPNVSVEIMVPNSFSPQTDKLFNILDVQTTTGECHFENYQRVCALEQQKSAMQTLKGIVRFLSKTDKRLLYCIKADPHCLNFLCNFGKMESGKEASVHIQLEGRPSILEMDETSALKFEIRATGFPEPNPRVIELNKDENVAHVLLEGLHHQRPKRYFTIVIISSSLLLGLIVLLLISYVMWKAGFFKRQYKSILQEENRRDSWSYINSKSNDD
# [12] = calorie-restriction mimetic ROS inhibitors, yeast – validation compound set, pilot screen (AID 2706;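 active = superoxide response below 65% of plate, a cut near 3 SD across the whole screen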;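 also: yeast exposed to compound for one week at 30 degrees C before staining; 100% = mean of all compound wells on the same plate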); conditions: S. cerevisiae aging, superoxide DHE fluorescence; at 10 µM; stronger effect = lower value
# [13] = molecular target: Beta-adrenergic receptor kinase 1 (Homo sapiens) (UniProt P25098); assay: GRK2 binders displacing RNA aptamer, biochemical, validation, human GRK2, bead flow cytometry (AID 488806;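 active = aptamer binding inhibition above 30%, about 3 SD of noise from non-fluorescent compounds; inactive = inhibition at or below 30%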); conditions: bead-bound GRK2, FAM-aptamer displacement, at 10 µM, stronger effect = higher value
# Chain of Beta-adrenergic receptor kinase 1 (Homo sapiens) (P25098 whole entry, looked up): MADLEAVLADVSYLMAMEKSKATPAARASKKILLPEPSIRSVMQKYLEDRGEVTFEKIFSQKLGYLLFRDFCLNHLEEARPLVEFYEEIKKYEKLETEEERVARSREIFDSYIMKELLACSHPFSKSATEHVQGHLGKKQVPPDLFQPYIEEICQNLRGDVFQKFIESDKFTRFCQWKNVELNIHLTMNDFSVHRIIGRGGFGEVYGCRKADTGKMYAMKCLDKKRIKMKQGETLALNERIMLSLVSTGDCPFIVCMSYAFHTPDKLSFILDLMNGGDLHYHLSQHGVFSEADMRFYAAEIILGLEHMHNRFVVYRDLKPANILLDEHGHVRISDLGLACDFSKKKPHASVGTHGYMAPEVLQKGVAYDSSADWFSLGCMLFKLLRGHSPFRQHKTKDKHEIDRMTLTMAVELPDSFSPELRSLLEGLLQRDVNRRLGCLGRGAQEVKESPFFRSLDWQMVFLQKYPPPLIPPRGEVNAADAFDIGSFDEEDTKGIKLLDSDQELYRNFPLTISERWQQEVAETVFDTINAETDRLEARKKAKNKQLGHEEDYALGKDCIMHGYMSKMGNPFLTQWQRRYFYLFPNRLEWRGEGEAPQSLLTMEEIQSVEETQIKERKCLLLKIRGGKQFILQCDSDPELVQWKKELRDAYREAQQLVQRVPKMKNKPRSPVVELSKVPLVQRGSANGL
# [14] = molecular target: Beta-2 adrenergic receptor (Homo sapiens) (UniProt P07550); assay: agonist-induced loss of surface beta2AR – cell-based, FAP fluorogen, flow cytometry, validation set, pilot screen (AID 504459;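 active = percent response above 42, roughly 3 SD of non-fluorescent test compounds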;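 also: agonist-driven loss of surface beta2AR via internalization measured by FAP dye flow cytometry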); conditions: Am2.2-beta2AR cells, at 10 µM, stronger effect = higher value
# Chain of Beta-2 adrenergic receptor (Homo sapiens) (P07550 whole entry, looked up): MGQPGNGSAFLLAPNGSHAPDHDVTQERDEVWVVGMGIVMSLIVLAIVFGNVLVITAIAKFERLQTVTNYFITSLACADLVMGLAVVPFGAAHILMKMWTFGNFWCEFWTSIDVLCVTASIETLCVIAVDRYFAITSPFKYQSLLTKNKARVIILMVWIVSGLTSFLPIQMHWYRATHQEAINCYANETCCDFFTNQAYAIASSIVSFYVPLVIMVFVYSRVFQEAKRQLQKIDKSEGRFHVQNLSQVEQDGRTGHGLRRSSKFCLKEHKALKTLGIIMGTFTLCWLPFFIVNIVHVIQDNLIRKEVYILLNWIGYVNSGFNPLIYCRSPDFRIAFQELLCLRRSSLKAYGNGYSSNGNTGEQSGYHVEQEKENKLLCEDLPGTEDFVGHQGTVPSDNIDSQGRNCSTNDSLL
# [15] = molecular target: AP-2 complex subunit beta (Homo sapiens) (UniProt P63010); assay: beta-arrestin/AP2 interaction blockers – biochemical, validation set, GST-AP2 beads, flow cytometry, pilot screen (AID 504541;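 active = inhibition above 54%, about 3 SD of non-fluorescent compounds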;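 also: AP2 carries R879A mutation and is captured from E. coli lysate; bead-bound FITC arrestin peptide fluorescence measuring arrestin peptide binding to AP2; 0% = DMSO wells and 100% = excess unlabeled arrestin peptide control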); conditions: FITC arrestin peptide, at 10 µM, stronger effect = higher value, AP2 beta2 appendage fragment, R879A mutant
# Chain of AP-2 complex subunit beta (Homo sapiens) (P63010 whole entry, looked up, the tested form may be a part, one chain of several): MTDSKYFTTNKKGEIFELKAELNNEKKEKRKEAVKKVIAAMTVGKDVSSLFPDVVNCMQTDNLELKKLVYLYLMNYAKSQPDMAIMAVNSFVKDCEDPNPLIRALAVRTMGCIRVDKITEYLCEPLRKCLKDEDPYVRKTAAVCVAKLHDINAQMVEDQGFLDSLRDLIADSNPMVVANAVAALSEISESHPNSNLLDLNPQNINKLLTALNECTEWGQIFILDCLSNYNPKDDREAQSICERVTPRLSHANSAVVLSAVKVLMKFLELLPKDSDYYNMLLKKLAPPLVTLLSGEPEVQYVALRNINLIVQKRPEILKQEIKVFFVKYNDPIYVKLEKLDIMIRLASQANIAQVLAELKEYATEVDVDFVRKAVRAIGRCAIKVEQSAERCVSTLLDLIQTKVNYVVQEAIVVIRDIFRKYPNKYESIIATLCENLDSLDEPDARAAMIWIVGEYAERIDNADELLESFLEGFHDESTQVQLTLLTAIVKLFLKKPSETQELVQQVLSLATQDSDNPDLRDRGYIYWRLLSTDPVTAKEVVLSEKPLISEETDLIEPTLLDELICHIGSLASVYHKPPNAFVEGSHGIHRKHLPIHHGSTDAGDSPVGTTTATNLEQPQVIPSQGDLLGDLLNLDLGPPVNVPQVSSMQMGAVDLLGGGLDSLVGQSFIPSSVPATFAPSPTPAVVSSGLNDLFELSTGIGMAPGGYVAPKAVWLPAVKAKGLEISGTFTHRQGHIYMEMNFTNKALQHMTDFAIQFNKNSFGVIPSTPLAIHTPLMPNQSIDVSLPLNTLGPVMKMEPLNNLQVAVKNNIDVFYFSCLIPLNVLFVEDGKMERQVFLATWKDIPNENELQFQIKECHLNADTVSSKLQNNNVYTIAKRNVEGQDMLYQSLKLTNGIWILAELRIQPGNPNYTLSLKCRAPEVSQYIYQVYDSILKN
# [16] = cytosolic pH regulators acting via V-ATPase – S. cerevisiae, pHLuorin, HTS validation (AID 504600; in the data active = response above about 15%;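 also: plate controls were DMSO for no effect and reference compound for full effect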); conditions: V-ATPase proton transport, at 10 µM, stronger effect = higher value
# [17] = tested on: anti-desmoglein-3 scFv antibody binding to human DSG3; assay: blockers of pathogenic pemphigus antibody–desmoglein-3 binding – biochemical, validation compound set, bead-based, flow cytometry, pilot screen (AID 588368;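 active = binding below the plate cutoff, the plate median minus 3 SD, with a reading above zero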;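 also: signal is the median channel fluorescence of bead-bound GFP antibody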); conditions: Protein G beads, DSG3-Fc, scFv-GFP binding, at 10 µM, stronger effect = lower value
# [18] = Nile Red efflux blockade in pump-expressing yeast – validation compound set, multiplex, phenotypic, pilot screen (AID 588506;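 active = efflux inhibition above 0.42, the validation set average plus 4 SD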;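 also: Nile Red retained in cells so higher fluorescence means more efflux inhibition; 0 = negative control wells and 1 = enniatin B 25 µM full block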); conditions: S. cerevisiae pump-expressing triplex, Nile Red efflux flow cytometry; at 10 µM; stronger effect = higher value; the pumps come from Candida albicans
# [19] = molecular target: ATP-binding cassette sub-family B member 6 (Homo sapiens) (UniProt Q9NP58); assay: blockers of ABCB6-driven porphyrin uptake – K562-ABCB6 cells, flow cytometry, validation set, pilot screen (AID 588550;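 active = inhibition above the screen-wide mean plus 3 SD, about 51%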;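 also: 0% = DMSO wells and 100% = benzethonium chloride 70 µM positive control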); conditions: K562-ABCB6 porphyrin accumulation, 1 h, at 10 µM, stronger effect = higher value
# Chain of ATP-binding cassette sub-family B member 6 (Homo sapiens) (Q9NP58 whole entry, looked up): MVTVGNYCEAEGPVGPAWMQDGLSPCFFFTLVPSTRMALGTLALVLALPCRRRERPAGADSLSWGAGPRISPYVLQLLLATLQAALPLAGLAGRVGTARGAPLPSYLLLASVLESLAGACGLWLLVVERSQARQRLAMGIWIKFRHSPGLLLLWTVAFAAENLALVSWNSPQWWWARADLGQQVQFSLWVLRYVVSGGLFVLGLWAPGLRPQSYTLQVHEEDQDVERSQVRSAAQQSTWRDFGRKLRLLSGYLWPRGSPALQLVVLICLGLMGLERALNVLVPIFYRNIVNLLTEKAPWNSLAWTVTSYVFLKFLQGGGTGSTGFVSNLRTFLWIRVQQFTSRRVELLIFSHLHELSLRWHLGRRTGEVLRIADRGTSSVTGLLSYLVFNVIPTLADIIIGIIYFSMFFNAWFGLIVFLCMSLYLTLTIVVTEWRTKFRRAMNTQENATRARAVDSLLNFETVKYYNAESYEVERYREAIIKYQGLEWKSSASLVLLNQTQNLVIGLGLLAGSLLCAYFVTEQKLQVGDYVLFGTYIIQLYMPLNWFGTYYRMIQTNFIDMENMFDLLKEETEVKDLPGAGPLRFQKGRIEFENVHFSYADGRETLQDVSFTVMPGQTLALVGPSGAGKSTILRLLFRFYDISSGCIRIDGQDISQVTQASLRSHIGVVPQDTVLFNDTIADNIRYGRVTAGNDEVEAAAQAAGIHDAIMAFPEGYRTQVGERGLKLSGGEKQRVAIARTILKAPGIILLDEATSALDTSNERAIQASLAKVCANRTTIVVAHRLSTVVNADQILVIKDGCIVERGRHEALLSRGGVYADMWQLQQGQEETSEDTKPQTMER
# [20] = AML differentiation inducers, ER-HoxA9 marrow cells – cell-based, GFP/MAC1 double positive, flow cytometry, validation set, primary screen (AID 588685;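 active = differentiation response of at least 50%, scaled between solvent and reference control, from cells with both markers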;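 also: compound exposure lasts four days before antibody staining and flow analysis; 0% = DMSO wells and 100% = 5 µM fulvestrant positive control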); conditions: stronger effect = higher value, normalized: vehicle 0, fulvestrant 100
# [21] = measured here: daughter cell gate
# [22] = measured here: mother cell gate
structure (smiles),measurement,setting,value
COc1cc2c(cc1OC)C(c1ccccc1)=NCC2,percent of DMSO control GFP,[1],92.2% (inactive)
same,GFP response vs DMSO,[2],144% (active)
same,percent response of DMSO control,[3],103% (inactive)
same,GFP response vs DMSO,[4],84.2% (inactive)
same,"GFP response, % of DMSO",[5],97.7% (inactive)
same,GFP response vs DMSO,[6],98.2% (inactive)
same,GFP response vs DMSO,[6]; [21],97.6%
same,GFP response vs DMSO,[6]; [22],99.7%
same,GFP response relative to DMSO,[7],88.9% (inactive)
same,GFP response relative to DMSO,[7]; measured here: daughter cell gate response,88%
same,GFP response relative to DMSO,[7]; measured here: mother cell gate response,87.6%
same,GFP response vs DMSO,[8],100% (inactive)
same,"GFP response, % of DMSO",[9],103% (inactive)
same,"GFP response, % of DMSO",[9]; [21],106%
same,"GFP response, % of DMSO",[9]; [22],102%
same,double positive events,[10],59.5%
same,vesicle binding response,[10],202% (inactive)
same,inhibition,[11],2.58% (inactive)
same,superoxide response (% of plate),[12],93.7% (inactive)
same,aptamer binding inhibition,[13],3% (inactive)
same,response,[14],2.38% (inactive)
same,inhibition,[15],6.17% (inactive)
same,response,[16],-0.17% (inactive)
same,binding (% of control),[17],99% (inactive)
same,efflux inhibition (fraction of control),[18],0.34 (inactive)
same,inhibition,[19],6% (inactive)
same,differentiation response,[20],1.64% (inactive)
